Activity calls are given as the source filed them.
What was measured:
[1] = probe aLefty2 binding to arrayed compounds – biochemical, biotinylated probe, 635/667 nm fluorescence, primary screen (AID 1094); conditions: small-molecule microarray, higher = more signal;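 note: score merges spot fluorescence near 667 nm with spot signal-to-noise ratio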
[2] = system: Noggin (protein binding on small-molecule microarray); assay: small molecules binding Noggin protein – biochemical, 635/667 nm fluorescence, primary screen (AID 1095); conditions: 635 nm fluorescence, higher = more signal;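 note: score merges 667 nm feature fluorescence with signal to noise over triplicate slides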
[3] = molecular target: Neurogenic locus notch homolog protein 3 (Homo sapiens) (UniProt Q9UM47); assay: small molecules binding NOTCH3 protein – biochemical, 635/667 nm fluorescence, primary screen (AID 1096); conditions: small-molecule microarray, 635 nm fluorescence, higher = more signal
[4] = probe aEGFR binding to arrayed compounds – biochemical, biotinylated probe, 635/667 nm fluorescence, primary screen (AID 1097); conditions: small-molecule microarray, higher = more signal;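 note: probe is a biotinylated anti-EGFR antibody binding compounds printed on slides; score combines fluorescence near 667 nm and signal to noise of each spot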
[5] = system: Plasmodium falciparum Sir2 (PF13_0152, Sir2A); assay: Plasmodium falciparum Sir2A binding compounds – biochemical, small-molecule microarray, 635 nm fluorescence, primary screen (AID 1098); conditions: fluorescence 635 nm, higher = more signal;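 note: score merges spot fluorescence intensity with its signal-to-noise ratio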
[6] = probe aDKK1 binding to arrayed compounds – biochemical, biotinylated probe, 635/667 nm fluorescence, primary screen (AID 1099); conditions: small-molecule microarray, higher = more signal;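 note: score merges 667nm spot fluorescence with signal to noise across triplicate slides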
[7] = probe aCHRDL2 binding to arrayed compounds – biochemical, biotinylated probe, 635/667 nm fluorescence, primary screen (AID 1100); conditions: small-molecule microarray, higher = more signal
[8] = change in splice reporter luminescence, either direction, cell-based, HEK293, spliceosome inhibition project, primary screen (AID 1101); conditions: HEK293 splicing luciferase reporter, 24 h, higher = more signal, called active from +8 up or from −8 down;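 note: HEK293 cells carrying a splicing-competent luciferase reporter gene; test concentration not given here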
[9] = molecular target: Fibroblast growth factor 10 (Homo sapiens) (UniProt O15520); assay: compounds binding fibroblast growth factor 10 – biochemical, small-molecule microarray, 635 nm fluorescence, primary screen (AID 1102); conditions: FGF10 binding, fluorescence 635 nm, higher = more signal
[10] = system: glycogen synthase kinase-3 (GSK3A per assay name; protocol says GSK3B); assay: compounds binding glycogen synthase kinase-3 – biochemical, small-molecule microarray, 635 nm fluorescence, GSK3A, primary screen (AID 1103); conditions: fluorescence 635 nm, higher = more signal; note: the record names both GSK3A and GSK3B
[11] = molecular target: Epidermal growth factor receptor (Homo sapiens) (UniProt P00533); assay: compounds binding epidermal growth factor receptor – biochemical, small-molecule microarray, 635 nm fluorescence, primary screen (AID 1104); conditions: EGFR binding, higher = more signal;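 note: score merges 667 nm emission intensity with spot signal to noise over triplicate slides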
[12] = molecular target: Follistatin-related protein 3 (Homo sapiens) (UniProt O95633); assay: compounds binding follistatin-related protein 3 – biochemical, small-molecule microarray, 635 nm fluorescence, primary screen (AID 1105); conditions: FSTL3 binding, higher = more signal;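 note: score merges emission near 667 nm and signal to noise per printed spot across three slides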
[13] = molecular target: Dickkopf-related protein 1 (Homo sapiens) (UniProt O94907); assay: small molecules binding DKK1 protein – biochemical, small-molecule microarray, 635 nm fluorescence scan, primary screen (AID 1106); conditions: higher = more signal;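 note: score merges emission near 667 nm with signal to noise over three replicate slides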
[14] = system: Inhibin beta A chain (activin A); assay: small molecules binding activin A – biochemical, small-molecule microarray, 635 nm fluorescence scan, primary screen (AID 1107); conditions: INHBA, higher = more signal;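 note: mouse activin A protein probed at 4.33 µg/mL on printed slides; score merges bound-protein fluorescence near 667 nm with spot signal-to-noise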
[15] = system: Human papillomavirus type 1a protein E7 (residues 44-93); assay: small molecules binding HPV E7 44-93 – biochemical, small-molecule microarray, residues 44-93, 635 nm fluorescence, primary screen (AID 1108); conditions: fluorescence 635 nm, higher = more signal;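 note: E7 fragment applied at 1 µg/mL in TBST for 1 h at 4 C; score combines spot fluorescence with its signal to noise ratio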
[16] = hepatitis C replication reporter changes, two-sided – Huh7 cells, luciferase reporter, HCV replication inhibitor project, primary screen (AID 1109); conditions: Huh7 HCV replicon luciferase reporter, 48 h; higher = more signal;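 note: huh7 hepatoma cells harbouring a luciferase neomycin HCV replicon reporter; luciferase luminescence as measure of HCV replicon replication; test concentration not given here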
[17] = molecular target: Left-right determination factor 2 (Homo sapiens) (UniProt O00292); assay: small molecules binding LEFTY2 protein – biochemical, small-molecule microarray, 635 nm fluorescence scan, primary screen (AID 1110); conditions: higher = more signal
[18] = molecular target: Calmodulin-1 (Homo sapiens) (UniProt P0DP23); assay: small molecules binding calmodulin-1 with EGTA – biochemical, small-molecule microarray, Cy5-labelled CALM1, profiling panel (AID 1111); conditions: Cy5-CALM1 binding fluorescence, higher = more signal;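 note: labelled calmodulin applied in Tris saline Tween buffer holding calcium plus EGTA and DTT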
[19] = molecular target: Calmodulin-1 (Homo sapiens) (UniProt P0DP23); assay: small molecules binding Ca-loaded calmodulin-1 – biochemical, small-molecule microarray, Cy5-labelled CALM1, plus calcium, artefact control for SMM control-protein annotation, profiling panel (AID 1112); conditions: Cy5-CALM1 binding fluorescence, higher = more signal;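 note: score merges spot fluorescence with signal to noise from triplicate slides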
[20] = probe aWnt5a binding to arrayed compounds – biochemical, biotinylated probe, 635/667 nm fluorescence, primary screen (AID 1113); conditions: small-molecule microarray, higher = more signal;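 note: score merges 667 nm fluorescence intensity with signal-to-noise per printed feature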

Neurogenic locus notch homolog protein 3 (Homo sapiens), sequence (Q9UM47 whole entry, looked up): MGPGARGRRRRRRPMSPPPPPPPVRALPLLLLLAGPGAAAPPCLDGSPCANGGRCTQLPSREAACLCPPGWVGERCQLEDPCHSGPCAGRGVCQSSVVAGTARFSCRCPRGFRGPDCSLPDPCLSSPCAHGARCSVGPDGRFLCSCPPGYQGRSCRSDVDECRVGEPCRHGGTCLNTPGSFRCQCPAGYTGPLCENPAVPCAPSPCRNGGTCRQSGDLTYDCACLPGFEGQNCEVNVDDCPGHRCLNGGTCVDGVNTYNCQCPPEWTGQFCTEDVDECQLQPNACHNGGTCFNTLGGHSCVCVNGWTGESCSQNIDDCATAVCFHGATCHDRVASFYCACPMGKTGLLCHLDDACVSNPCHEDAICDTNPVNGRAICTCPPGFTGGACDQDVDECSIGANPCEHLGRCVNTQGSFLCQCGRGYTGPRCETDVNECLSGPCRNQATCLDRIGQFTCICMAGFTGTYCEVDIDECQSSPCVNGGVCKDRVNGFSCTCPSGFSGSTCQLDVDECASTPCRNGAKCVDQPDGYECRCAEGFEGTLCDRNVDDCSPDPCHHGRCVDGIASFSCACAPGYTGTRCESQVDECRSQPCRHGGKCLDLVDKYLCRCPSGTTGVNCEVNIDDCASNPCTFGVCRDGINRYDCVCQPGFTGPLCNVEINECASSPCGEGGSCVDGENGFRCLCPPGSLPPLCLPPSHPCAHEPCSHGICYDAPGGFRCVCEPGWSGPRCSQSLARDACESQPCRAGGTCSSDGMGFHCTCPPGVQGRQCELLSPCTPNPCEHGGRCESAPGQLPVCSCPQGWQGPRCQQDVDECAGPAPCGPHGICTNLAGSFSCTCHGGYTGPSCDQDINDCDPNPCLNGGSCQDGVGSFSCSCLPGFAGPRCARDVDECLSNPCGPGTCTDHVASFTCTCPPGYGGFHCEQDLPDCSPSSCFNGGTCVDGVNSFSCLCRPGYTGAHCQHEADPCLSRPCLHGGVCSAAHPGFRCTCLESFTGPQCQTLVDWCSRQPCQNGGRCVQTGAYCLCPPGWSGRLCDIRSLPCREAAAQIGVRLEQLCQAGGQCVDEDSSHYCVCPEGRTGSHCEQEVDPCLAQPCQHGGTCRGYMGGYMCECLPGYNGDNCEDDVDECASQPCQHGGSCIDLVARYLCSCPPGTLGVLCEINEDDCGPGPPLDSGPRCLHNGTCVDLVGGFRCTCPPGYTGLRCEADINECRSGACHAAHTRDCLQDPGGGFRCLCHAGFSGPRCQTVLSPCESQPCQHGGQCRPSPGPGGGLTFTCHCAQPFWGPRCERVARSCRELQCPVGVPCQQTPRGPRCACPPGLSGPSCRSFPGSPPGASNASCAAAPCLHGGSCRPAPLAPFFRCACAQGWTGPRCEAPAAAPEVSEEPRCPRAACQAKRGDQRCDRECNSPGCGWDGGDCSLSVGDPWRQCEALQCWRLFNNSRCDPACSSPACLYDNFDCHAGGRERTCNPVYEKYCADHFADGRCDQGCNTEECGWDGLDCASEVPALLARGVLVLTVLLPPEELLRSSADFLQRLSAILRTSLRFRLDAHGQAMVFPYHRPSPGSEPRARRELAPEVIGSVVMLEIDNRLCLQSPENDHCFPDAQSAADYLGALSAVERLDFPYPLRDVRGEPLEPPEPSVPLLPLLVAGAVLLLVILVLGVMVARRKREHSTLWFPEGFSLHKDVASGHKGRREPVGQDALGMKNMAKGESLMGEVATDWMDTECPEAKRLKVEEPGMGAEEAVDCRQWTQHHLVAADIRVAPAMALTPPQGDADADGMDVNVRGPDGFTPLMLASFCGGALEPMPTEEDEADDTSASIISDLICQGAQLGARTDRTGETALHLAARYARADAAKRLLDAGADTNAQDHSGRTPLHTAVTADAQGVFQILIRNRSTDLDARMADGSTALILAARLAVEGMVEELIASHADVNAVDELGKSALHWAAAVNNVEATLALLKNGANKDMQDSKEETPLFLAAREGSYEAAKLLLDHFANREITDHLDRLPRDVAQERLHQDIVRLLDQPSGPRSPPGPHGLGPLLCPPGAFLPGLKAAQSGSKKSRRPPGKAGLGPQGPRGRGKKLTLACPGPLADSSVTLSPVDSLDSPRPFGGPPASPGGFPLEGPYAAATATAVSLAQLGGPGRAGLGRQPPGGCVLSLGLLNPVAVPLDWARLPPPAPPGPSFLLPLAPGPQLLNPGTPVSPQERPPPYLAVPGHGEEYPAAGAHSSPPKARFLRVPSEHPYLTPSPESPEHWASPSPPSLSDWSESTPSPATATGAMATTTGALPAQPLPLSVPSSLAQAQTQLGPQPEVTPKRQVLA
Fibroblast growth factor 10 (Homo sapiens), sequence (O15520 whole entry, looked up): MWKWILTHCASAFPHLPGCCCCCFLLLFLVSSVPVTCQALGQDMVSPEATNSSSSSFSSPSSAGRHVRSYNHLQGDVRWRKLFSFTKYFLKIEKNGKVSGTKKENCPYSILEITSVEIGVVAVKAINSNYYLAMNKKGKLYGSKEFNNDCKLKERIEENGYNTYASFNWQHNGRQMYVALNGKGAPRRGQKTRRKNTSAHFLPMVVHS
Follistatin-related protein 3 (Homo sapiens), sequence (O95633 whole entry, looked up): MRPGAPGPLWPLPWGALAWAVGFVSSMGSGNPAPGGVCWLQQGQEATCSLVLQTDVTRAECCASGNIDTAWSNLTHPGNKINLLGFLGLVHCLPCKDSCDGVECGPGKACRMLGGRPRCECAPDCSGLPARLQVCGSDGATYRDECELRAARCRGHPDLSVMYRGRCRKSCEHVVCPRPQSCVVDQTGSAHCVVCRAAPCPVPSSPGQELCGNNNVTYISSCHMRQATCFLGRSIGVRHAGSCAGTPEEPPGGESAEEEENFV
Epidermal growth factor receptor (Homo sapiens), sequence (P00533 whole entry, looked up): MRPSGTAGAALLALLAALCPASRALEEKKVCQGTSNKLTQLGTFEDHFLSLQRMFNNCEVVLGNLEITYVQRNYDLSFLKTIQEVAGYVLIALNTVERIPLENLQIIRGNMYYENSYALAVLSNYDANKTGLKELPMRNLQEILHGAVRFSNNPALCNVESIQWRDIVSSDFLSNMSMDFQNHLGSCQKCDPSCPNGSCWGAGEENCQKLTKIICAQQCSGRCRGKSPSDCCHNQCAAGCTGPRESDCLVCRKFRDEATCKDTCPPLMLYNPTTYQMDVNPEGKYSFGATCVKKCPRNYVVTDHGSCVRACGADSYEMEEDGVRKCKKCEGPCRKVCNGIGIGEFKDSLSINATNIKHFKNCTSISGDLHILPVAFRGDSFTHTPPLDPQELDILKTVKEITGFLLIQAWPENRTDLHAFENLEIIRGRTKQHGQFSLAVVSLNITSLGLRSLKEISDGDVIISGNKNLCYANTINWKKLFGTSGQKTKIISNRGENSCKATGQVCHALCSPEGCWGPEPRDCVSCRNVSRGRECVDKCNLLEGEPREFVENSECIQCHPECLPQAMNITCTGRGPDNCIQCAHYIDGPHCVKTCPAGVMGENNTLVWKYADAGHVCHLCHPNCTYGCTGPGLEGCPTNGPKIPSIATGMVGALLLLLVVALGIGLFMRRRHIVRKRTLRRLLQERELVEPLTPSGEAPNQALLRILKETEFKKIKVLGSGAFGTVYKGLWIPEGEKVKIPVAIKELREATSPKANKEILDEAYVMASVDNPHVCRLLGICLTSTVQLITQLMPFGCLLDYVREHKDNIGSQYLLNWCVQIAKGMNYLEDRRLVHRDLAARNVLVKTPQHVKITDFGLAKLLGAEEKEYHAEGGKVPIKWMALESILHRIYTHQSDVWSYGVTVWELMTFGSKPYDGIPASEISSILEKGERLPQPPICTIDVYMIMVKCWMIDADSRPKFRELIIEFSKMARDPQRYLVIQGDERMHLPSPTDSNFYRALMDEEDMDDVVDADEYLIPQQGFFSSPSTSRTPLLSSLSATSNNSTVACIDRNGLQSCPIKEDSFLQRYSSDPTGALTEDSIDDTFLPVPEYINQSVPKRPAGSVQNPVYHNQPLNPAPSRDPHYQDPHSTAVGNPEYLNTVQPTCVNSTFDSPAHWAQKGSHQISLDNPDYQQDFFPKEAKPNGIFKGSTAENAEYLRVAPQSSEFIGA
Left-right determination factor 2 (Homo sapiens), sequence (O00292 whole entry, looked up): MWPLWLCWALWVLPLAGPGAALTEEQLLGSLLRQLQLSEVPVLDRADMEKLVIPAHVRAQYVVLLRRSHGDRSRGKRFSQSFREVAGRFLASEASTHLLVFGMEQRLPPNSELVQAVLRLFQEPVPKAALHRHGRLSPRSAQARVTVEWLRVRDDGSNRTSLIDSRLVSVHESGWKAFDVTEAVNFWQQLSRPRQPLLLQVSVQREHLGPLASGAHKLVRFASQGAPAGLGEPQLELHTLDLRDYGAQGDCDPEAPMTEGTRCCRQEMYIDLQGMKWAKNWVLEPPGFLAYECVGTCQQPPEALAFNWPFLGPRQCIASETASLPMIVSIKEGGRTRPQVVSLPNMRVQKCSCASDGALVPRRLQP
Dickkopf-related protein 1 (Homo sapiens), sequence (O94907 whole entry, looked up): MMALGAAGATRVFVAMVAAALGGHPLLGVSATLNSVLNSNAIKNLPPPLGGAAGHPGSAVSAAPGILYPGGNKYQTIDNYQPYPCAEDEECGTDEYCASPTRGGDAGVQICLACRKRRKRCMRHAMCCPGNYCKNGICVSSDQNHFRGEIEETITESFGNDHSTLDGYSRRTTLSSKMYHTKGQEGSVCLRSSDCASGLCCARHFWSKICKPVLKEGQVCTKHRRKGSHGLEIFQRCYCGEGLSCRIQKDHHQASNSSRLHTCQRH

| Compound | composite z-score [1] | composite z-score [2] | composite z-score [3] | composite z-score [4] | composite z-score [5] | composite z-score [6] | composite z-score [7] | z-score [8] | composite z-score [9] | composite z-score [10] | composite z-score [11] | composite z-score [12] | composite z-score [13] | composite z-score [14] | composite z-score [15] | z-score [16] | composite z-score [17] | composite z-score [18] | composite z-score [19] | composite z-score [20] |
| --- | --- | --- | --- | --- | --- | --- | --- | --- | --- | --- | --- | --- | --- | --- | --- | --- | --- | --- | --- | --- |
| C=C(/C(=C/C[C@H](OC(=O)c1ccncc1)c1cccc(OCCO)c1)c1cc(C(=O)OC)ccc1OC)C(C)C | -0.192 | 0.126 | 0.436 | -0.112 | 0.903 | 0.235 | 0.569 | -1.63 (inactive) | 0.493 | -0.129 | -0.763 | -0.127 | -0.227 | 0.639 | 0.0251 | -1.86 | -0.107 | -0.193 | -0.808 | -0.169 |
| C=C(COC)C(=O)CC[C@H](OC(=O)c1ccccc1-c1ccccc1C(=O)O)c1ccccc1OCCO | -0.235 | 0.877 | 0.385 | -0.155 | 1.52 | -0.227 | -0.053 | -0.51 (inactive) | 0.595 | 0.264 | -0.124 | 0.159 | 0.307 | 1.1 | -0.15 | -1.46 | 0.273 | 0.209 | -0.749 | -0.118 |
| C=C(C1=CCN(S(=O)(=O)c2ccc(C)cc2)C1)[C@@H](OC(C)=O)[C@@H]1CCCN1S(=O)(=O)c1ccccc1[N+](=O)[O-] | -0.297 | -0.305 | 0.127 | -0.202 | 1.55 | -0.362 | -0.254 | -3.24 (inactive) | 0.0611 | -0.297 | -0.0578 | -0.114 | -0.239 | 1.2 | -0.38 | -4.62 | -0.0476 | -0.765 | -0.856 | -0.208 |
| C=CCNC(=O)[C@@H]1[C@H]2C(=O)O[C@H](c3ccccc3)[C@H](c3ccccc3)N2[C@H](c2ccc(O)cc2)[C@@]12C(=O)Nc1ccccc12 | -0.189 | 0.855 | 0.31 | -0.129 | 0.442 | -0.0741 | 0.363 | 0.633 (inactive) | 0.237 | -0.608 | -1.14 | 0.133 | 0.131 | -0.287 | 0.197 | -0.603 | -1.01 | 0.439 | 0.259 | -0.0758 |
| C=C(COC)/C(=C/C[C@H](OC(C)=O)c1cccc(OCCO)c1)c1cc(C(=O)OC)ccc1OC | 0.0056 | 1.29 | 0.694 | -0.151 | 0.84 | 0.0919 | -0.143 | -4.8 (inactive) | 1.21 | 0.656 | 0.0086 | 1.33 | 1.47 | 0.981 | -0.109 | -4.08 | 0.38 | -0.547 | -0.377 | -0.0556 |
| CN(C)CCCC[C@@H]1NC(=O)[C@@H]2C[C@H](C(=O)NCCCCCNC(=O)CS)[C@H](c3cccc(OCCO)c3)N2C1=O | 0.0494 | 1.62 | 0.162 | 0.186 | 1.72 | -0.08 | -0.305 | -3.22 (inactive) | 0.551 | 0.684 | 0.35 | 0.356 | 1.08 | 0.995 | -0.0825 | 1.94 | 1 | 0.497 | 0.843 | -0.034 |
| O=C1c2ccccc2[C@](Cc2ccccc2I)(C(=O)O)[C@H](c2ccc(CO)cc2)N1Cc1ccccc1Cl | 0.0678 | -0.168 | 0.239 | -0.104 | 0.96 | 0.815 | 1.06 | 0.0252 (inactive) | 0.235 | -0.0679 | -0.197 | 0.521 | 0.697 | 0.623 | 1.15 | -0.219 | -0.0287 | 1.56 | 0.586 | -0.163 |
| C=C(C(=O)CC[C@@H](OC(C)=O)c1ccccc1OCCO)C(C)C | -0.2 | -0.0776 | 0.232 | -0.249 | 0.967 | -0.416 | -0.0909 | -1.41 (inactive) | 1.14 | -0.465 | -0.847 | -0.406 | 0.108 | 0.959 | -0.512 | -3.88 | -0.325 | -0.942 | -1.21 | -0.202 |
| NC(=O)N1C(=O)C2C(C1=O)C1C=C(c3ccc(CO)cc3)C2C(C2CC2)N1Cc1cc2c(cc1Br)OCO2 (stereo not given) | 0.0834 | 0.176 | 0.623 | -0.0975 | 0.105 | 0.176 | 0.691 | -0.87 (inactive) | 0.151 | 0.314 | -0.505 | -0.0544 | -0.196 | 1.34 | 0.0207 | -1.03 | -0.254 | 0.438 | 0.163 | -0.124 |
| C/C=C/[C@@H](CCn1cc(CCO[Si](C(C)C)(C(C)C)C(C)C)nn1)[Si](C)(C)c1ccc(OC)cc1 | -0.275 | -1.15 | -3.03 | -0.406 | -0.82 | -0.941 | -0.34 | -2.83 (inactive) | -1.03 | -0.918 | -2.01 | -1.72 | -1.03 | 1.01 | -0.77 | -0.918 | -0.426 | -2.98 | -2.87 | -0.182 |
| CC(C)C[C@@H]1NC(=O)[C@@]23C(=O)N[C@@H](Cc4ccccc4)C2[C@H](C)[C@@]2(C)O[C@H]2C3/C=C/CC/C=C/CNC(=O)[C@@H](C)NC1=O (stereo not given in full) | -0.19 | 1.28 | 0.71 | -0.162 | 0.624 | -0.246 | -0.722 | -0.585 (inactive) | 1.39 | 0.374 | 0.732 | 1.07 | 0.81 | 1.29 | -0.211 | 0.42 | 0.575 | -0.643 | -1.39 | -0.154 |
| COC(=O)C1=CC(c2ccc(CO)cc2)=CC(C2CC2)N(C)C=C1C(=O)OC (stereo not given) | -0.141 | -0.946 | -0.464 | -0.154 | 1.97 | 0.341 | 0.542 | -1.93 (inactive) | 0.17 | -0.373 | -0.125 | -0.172 | 0.466 | 0.606 | -0.139 | -0.748 | -0.246 | 1.52 | 0.454 | -0.0179 |
| CCOC(=O)C[C@H]1[C@H](OC(=O)c2ccc(-c3ccccc3)cc2)[C@@H](NC(=O)C2CCCCC2)c2cc(OCCCO)ccc2N1C(=O)c1ccc2ccccc2n1 | 0.0366 | 0.0692 | 1.1 | -0.0631 | 0.13 | 0.414 | 0.111 | -1.65 (inactive) | 0.651 | 0.708 | 0.0502 | 0.392 | 1.12 | -0.167 | 1.19 | -0.241 | 0.197 | 1.24 | 0.854 | 0.0102 |
| CCCCC(=C=CC[C@H](O)c1cccc(OCCO)c1)CCO | -0.12 | 0.0201 | -0.498 | -0.268 | 0.674 | -0.0104 | 0.287 | -0.261 (inactive) | 0.0392 | -0.558 | -0.932 | -0.764 | -0.263 | 1.07 | -0.397 | -1.21 | -0.497 | -0.357 | -0.0182 | -0.0462 |
| COc1ccc(C(=O)Nc2cccc(CN3C(=O)[C@@]4(O[C@@H](CCO)[C@H]([Si](C)(C)c5ccc(OC)cc5)[C@H]4C)c4ccccc43)c2)cc1 | 0.0005 | 0.297 | 0.0772 | -0.155 | 0.775 | 0.481 | 0.666 | 1.92 (inactive) | 0.0414 | 0.2 | -0.121 | 0.131 | 0.19 | 1.49 | 0.721 | -5.15 | -0.0057 | 1.08 | 1.03 | -0.0721 |
| CCOC(=O)C[C@H]1[C@H](OC(=O)c2ccc(-c3ccccc3)cc2)[C@@H](NC(=O)c2ccccc2)c2cc(OCCCO)ccc2N1C(=O)c1ccccc1 | 0.0921 | -0.0461 | 0.526 | -0.019 | 0.204 | 0.462 | 0.47 | -2.01 (inactive) | 0.767 | 0.66 | -0.0664 | 0.235 | -0.188 | -0.649 | 1.11 | -1.58 | 0.394 | 2.04 | 1.2 | -0.0718 |
